Experimental data published in PubChem BioAssay AID2330 (Broad Institute, 2010).
The whole screen tested about 37,000 compounds, of which about 2,800 (7.6%) were called active. Inconclusive results (about 1%) are left out. The full list was thinned out, with actives kept by preference. Values without a mark were called inactive. Cut-off read from the data, not from the text of the source: active = inhibition above about 80%; inconclusive = no clear call, values can overlap the other calls; inactive = below that.

Assay: NOMO-1 AML cell viability reduction, primary screen, STK33 inhibitor project, CellTiter-Glo luminescence (AID 2330)
Conditions: NOMO-1 AML viability, 72 h, hits give high values, concentration not given here
With `CC(C)c1ccc(OCC(O)Cn2cnc3ccccc32)cc1` (configuration not stated) the inhibition was 52%. `C[C@@H]1CN([C@H](C)CO)C(=O)Cc2cc(NC(=O)Nc3ccc(F)cc3)ccc2O[C@@H]1CN(C)Cc1ccc2c(c1)OCO2` gave an inhibition of 31%. For `C[C@@H]1CN([C@@H](C)CO)C(=O)c2cc(NC(=O)Nc3cccc4ccccc34)ccc2O[C@H]1CN(C)Cc1ccc(Oc2ccccc2)cc1`, the inhibition was 115% (active). `C[C@H](CO)N1C[C@H](C)[C@@H](CN(C)S(=O)(=O)c2ccc(F)cc2)Oc2c(NC(=O)Nc3ccccc3)cccc2C1=O` gave an inhibition of 8.66%. In the case of `COC(=O)c1ccc(NCc2cc(O)ccc2O)cc1`, the inhibition is reported as 96.2% (active). In the case of `N#Cc1c(SCC(=O)Nc2ccc(F)cc2Cl)nc2c(c1C(F)(F)F)CCCCC2`, the inhibition is reported as 24.5%. Work on `C[C@H](CO)N1C[C@H](C)[C@@H](CN(C)C(=O)Nc2ccccc2)Oc2c(NC(=O)CCCCCC(=O)Nc3ccccc3N)cccc2C1=O` yielded an inhibition of 21.7%. With `C[C@@H]1CN([C@@H](C)CO)C(=O)Cc2cc(NC(=O)Nc3ccccc3)ccc2O[C@@H]1CN(C)S(=O)(=O)c1ccc(F)cc1` the inhibition was 14.1%. In the case of `COc1ccccc1NC(=O)CCC(=O)c1ccc(C)cc1`, the inhibition is reported as 29.1%. `C[C@H]1CN([C@@H](C)CO)C(=O)Cc2cc(NC(=O)Nc3ccccc3)ccc2O[C@H]1CN(C)Cc1ccncc1` gave an inhibition of 19.2%. In the case of `COC(=O)c1c(-c2cccnc2)csc1NC(=O)c1cc(-c2ccc(C)o2)nc2ccccc12`, the inhibition is reported as 86.9% (active). `O=C(Nc1ccccc1)C(=S)Nc1ccccc1` gave an inhibition of 38.4%. Work on `O=C(OCC1OC(Oc2ccc(O)cc2COC(=O)C2(O)C(O)CCC(O)C2O)C(O)C(O)C1O)c1ccccc1` (configuration not stated) yielded an inhibition of 17%. `O=C(CC(=O)c1ccccc1O)c1ccccc1` gave an inhibition of 42.5%. With `C[C@H](CO)N1C[C@H](C)[C@H](CN(C)Cc2ccc(C(F)(F)F)cc2)Oc2ccc(N(C)C)cc2CC1=O` the inhibition was 14.9%. With `Cc1nc(SCC(=O)Nc2ccc(C(=O)O)cc2)[nH]c(=O)c1C` the inhibition was 24.5%. With `C[C@@H]1CN([C@H](C)CO)C(=O)Cc2cc(NC(=O)C3CCCCC3)ccc2O[C@H]1CN(C)S(=O)(=O)c1ccc(Cl)cc1` the inhibition was 28.6%. `Cc1noc(C)c1NC(=O)Nc1ccc2c(c1)C(=O)N([C@H](C)CO)C[C@H](C)[C@H](CN(C)Cc1ccc(Oc3ccccc3)cc1)O2` showed an inhibition of 30%. For `O=C(CSc1nnc(-c2ccccc2)n1-c1ccc(Cl)cc1)Nc1ccc(Cl)cc1`, the inhibition was 83.3% (active). In the case of `COc1ccc(NC(=S)SC)cc1OC`, the inhibition is reported as 87.2% (active). `C[C@H](CO)N1C[C@H](C)[C@@H](CN(C)Cc2ccc(Cl)c(Cl)c2)Oc2ccc(NS(=O)(=O)c3ccccc3)cc2C1=O` showed an inhibition of 20.4%. `Cc1ccc(C(=O)NC(NCc2ccco2)(C(F)(F)F)C(F)(F)F)cc1` showed an inhibition of 39.2%. With `C[C@H]1CN([C@@H](C)CO)C(=O)Cc2cc(NC(=O)Nc3ccc4c(c3)OCO4)ccc2O[C@H]1CN(C)Cc1ccc(C(=O)Nc2ccccc2N)cc1` the inhibition was 127% (active). For `C[C@H]1CN([C@@H](C)CO)C(=O)c2cc(NS(=O)(=O)c3cn(C)cn3)ccc2O[C@H]1CN(C)CC1CCCCC1`, the inhibition was 0.874%. In the case of `C[C@H]1CN([C@@H](C)CO)C(=O)c2cccc(NS(=O)(=O)c3cn(C)cn3)c2O[C@@H]1CN(C)C(=O)Nc1ccc(F)cc1`, the inhibition is reported as 7.11%. Work on `C[C@H](CO)N1C[C@H](C)[C@@H](CN(C)Cc2ccc3c(c2)OCO3)Oc2c(cccc2N(C)C)C1=O` yielded an inhibition of 21.9%. For `C[C@H](CO)N1C[C@H](C)[C@@H](CN(C)Cc2ccc(C(=O)Nc3ccccc3N)cc2)Oc2c(NC(=O)c3ccc(-c4nccs4)cc3)cccc2C1=O`, the inhibition was 138% (active). `Cc1cccc(C)c1NC(=O)C(C)N(c1ccc(Cl)cc1)S(C)(=O)=O` (configuration not stated) showed an inhibition of -16.6%. In the case of `COc1ccc(CN(C)C[C@@H]2Oc3ccc(NC(=O)Nc4ccc(OC)cc4)cc3CC(=O)N([C@H](C)CO)C[C@H]2C)cc1`, the inhibition is reported as 22%. With `O=c1[nH]c(CSCCO)nc2c1C1(CCCCC1)Cc1ccccc1-2` the inhibition was 8.91%. With `CC(=O)Nc1ccc(S(=O)(=O)N2CCCC2C(=O)O)cc1` (configuration not stated) the inhibition was 27.5%. Work on `C[C@@H]1CCCCO[C@H](CN(C)S(=O)(=O)c2cccs2)[C@@H](C)CN([C@H](C)CO)C(=O)c2cc(NC(=O)Nc3ccccc3)ccc2O1` yielded an inhibition of 11.8%. In the case of `C[C@@H]1CN([C@@H](C)CO)C(=O)c2cc(NC(=O)Nc3ccccc3)ccc2O[C@H]1CN(C)S(=O)(=O)c1ccccc1`, the inhibition is reported as -0.0629%. For `COC(=O)c1ccccc1NC(=O)C(C)Oc1ccccc1F` (configuration not stated), the inhibition was 8.1%. For `COc1ccc(S(=O)(=O)Nc2ccc3c(c2)C(=O)N([C@@H](C)CO)C[C@@H](C)[C@H](CN(C)S(=O)(=O)c2cccs2)O3)cc1`, the inhibition was -10.4%. Work on `O=C(CC1SC(=NC2CC3C=CC2C3)NC1=O)Nc1ccccc1Cl` (configuration not stated) yielded an inhibition of 8.48%. For `CC(C)NC(=O)Nc1ccc2c(c1)C(=O)N([C@@H](C)CO)C[C@@H](C)[C@H](CN(C)Cc1ccc(-c3ccccc3)cc1)O2`, the inhibition was 36.3%. With `C[C@H](CO)N1C[C@H](C)[C@H](CN(C)Cc2ccc(Oc3ccccc3)cc2)Oc2c(NC(=O)CCCCCC(=O)Nc3ccccc3N)cccc2C1=O` the inhibition was 139% (active). With `CSC1=N/C(=C\C=C\c2cccs2)C(=O)S1` the inhibition was 123% (active). With `C[C@@H]1CN([C@@H](C)CO)C(=O)c2cccc(NS(=O)(=O)c3ccc(F)cc3)c2O[C@H]1CN(C)C(=O)NC1CCCCC1` the inhibition was 4.03%. For `COc1ccc(N(C(C)C(=O)Nc2cccc(Br)c2)S(C)(=O)=O)cc1` (configuration not stated), the inhibition was -13.9%. In the case of `COc1ccc(NC(=O)N(C)C[C@@H]2Oc3ccc(NC(=O)CCCN(C)C)cc3CC(=O)N([C@H](C)CO)C[C@H]2C)cc1`, the inhibition is reported as -16.5%. `COc1ccc(CN(C)C[C@@H]2Oc3ccc(NC(=O)c4ccncc4)cc3CC(=O)N([C@H](C)CO)C[C@H]2C)cc1` gave an inhibition of 13.5%. Compound `C[C@@H]1CN([C@@H](C)CO)C(=O)c2cccc(NS(=O)(=O)c3cccs3)c2O[C@H]1CN(C)Cc1ccncc1` has an inhibition of -14.5%. `O=C(/C=C/c1ccccc1)NCCCCNCCCNC(=O)/C=C/c1ccccc1` gave an inhibition of 11.1%. For `CCc1cc(C)cc(OCC(O)Cn2cnc3ccccc32)c1` (configuration not stated), the inhibition was 50.9%. With `C[C@@H]1CN([C@H](C)CO)C(=O)Cc2cc(NC(=O)Nc3ccc4c(c3)OCO4)ccc2O[C@H]1CN(C)Cc1ccc(C(=O)O)cc1` the inhibition was 20.5%. In the case of `CC[N+]1=C(C)C(C)(C)c2cc(-c3ccccc3)ccc21`, the inhibition is reported as 123% (active). For `C[C@H]1CN([C@@H](C)CO)C(=O)Cc2cc(NC(=O)Nc3ccc(C(F)(F)F)cc3)ccc2O[C@@H]1CN(C)S(=O)(=O)c1ccc(Cl)cc1`, the inhibition was 105% (active). In the case of `COc1ccc(S(=O)(=O)Nc2ccc3c(c2)CC(=O)N([C@H](C)CO)C[C@@H](C)[C@@H](CN(C)C(=O)Nc2cccc4ccccc24)O3)cc1`, the inhibition is reported as -1.33%. `C[C@@H]1CN([C@H](C)CO)C(=O)c2cccc(NC(=O)c3nc4ccccc4s3)c2O[C@@H]1CN(C)Cc1ccc(Oc2ccccc2)cc1` showed an inhibition of 54.9%. Work on `CC(=O)c1cccc(NC(=O)CN(C)S(=O)(=O)c2ccc3ccccc3c2)c1` yielded an inhibition of 19.7%. `C[C@H]1CN([C@@H](C)CO)C(=O)Cc2cc(NC(=O)Nc3cccc4ccccc34)ccc2O[C@@H]1CN(C)S(C)(=O)=O` showed an inhibition of 0.688%. `C[C@@H]1CN([C@H](C)CO)C(=O)c2cccc(NS(=O)(=O)c3ccc(Cl)cc3)c2O[C@@H]1CN(C)Cc1ccc(Oc2ccccc2)cc1` gave an inhibition of 49.7%. Compound `CCn1c(SCC(=O)c2ccc(OC)cc2)nnc1-c1ccc(Cl)cc1Cl` has an inhibition of -7.21%. With `C=C1C(=O)OC2/C=C(\C)CC3C=C(CC/C=C(\C)CCC12)C(=O)O3` (configuration not stated) the inhibition was 114% (active). For `C[C@H]1CN([C@@H](C)CO)C(=O)Cc2cc(NC(=O)C3CC3)ccc2O[C@H]1CN(C)S(=O)(=O)c1ccc(Cl)cc1`, the inhibition was 125% (active). With `COc1ccc(NC(=O)N(C)C[C@@H]2OCCCC[C@@H](C)Oc3ccc(NS(=O)(=O)c4c(C)noc4C)cc3C(=O)N([C@H](C)CO)C[C@@H]2C)cc1` the inhibition was 7.62%. For `S=c1cc(-c2ccccc2)oc(-c2ccccc2)c1`, the inhibition was 61.2%. In the case of `CC(=O)c1cccc(NC(=O)CN(c2ccc(F)c(Cl)c2)S(C)(=O)=O)c1`, the inhibition is reported as 13.8%. In the case of `CC(C)NC(=O)N(C)C[C@@H]1Oc2ccc(NS(=O)(=O)c3cn(C)cn3)cc2C(=O)N([C@@H](C)CO)C[C@@H]1C`, the inhibition is reported as 18.9%. Compound `COc1cc(O)cc(C)c1C(=O)OC1C(CO)OC(n2ccc(=O)[nH]c2=O)C1OC(C)=O` (configuration not stated) has an inhibition of 6.97%. `O=C(Nc1ccccc1)Nc1cc(C2CC2)nn1-c1ccccc1` gave an inhibition of 16.4%. For `Cc1noc(C)c1NC(=O)Nc1ccc2c(c1)CC(=O)N([C@@H](C)CO)C[C@H](C)[C@@H](CN(C)CC1CCCCC1)O2`, the inhibition was 46.5%. For `C[C@@H]1CN([C@H](C)CO)C(=O)Cc2cc(NC(=O)c3ccncc3)ccc2O[C@@H]1CN(C)Cc1ccncc1`, the inhibition was -19.5%. `COc1ccc(N(CC(=O)Nc2ccccc2F)S(C)(=O)=O)cc1` showed an inhibition of 40.4%. `Cn1c(Cc2csc(N)n2)nnc1SC/C=C/c1ccccc1` gave an inhibition of 23.5%.
